Screens as filed in PubChem BioAssay.
KinaseGlo FLuc – blocks Kinase-Glo luciferase, a counter-screen artifact. Q27757. Kinase-Glo luciferase, ATP luminescence, 8 min. Potency, µM (series often up to 38.3 µM), inactives show top-dose activity change, negative = inhibition, hits mostly inhibitors. actives 0.28% (n = 200,000); further: on the % scale 0 is the no-effect control and ±100 the full control effect; nearly all actives have a fitted effect of over 60% in size
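Compound is pinned into ATP-containing buffer (10 uM ATP, imidazole pH 7.2, 7 mM MgCl2). Kinase-Glo luciferase reagent is then added. Light output is recorded following an 8-min room-temperature incubation.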
NPC1 promoter act – activators of NPC1 promoter | Potency, µM (series often up to 9.22 µM), inactives show at the top dose activation, most hits filed as activators | AID 485313 | actives 2.4% (n = 320,000) | Huh7 NPC1 promoter luciferase reporter, 24 h; further: % of control where 0% means no effect; nearly all actives have a fitted effect of over 60% in size
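Stably transfected Huh7 (NPC1 promoter→luciferase), 1500 cells/well in Opti-MEM + 10% FBS, 2 h settle, then compound 24 h at 37 °C. Luminescence after 10 min with Amplite reagent.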
ELG1 genotoxic – induces genotoxicity in HEK293T cells with luciferase-tagged ELG1; HEK293T ELG1-luciferase reporter, luminescence, 16 h; Potency, µM (doses to about 46 µM), for inactives: at the highest dose activity change, positive = activation, actives largely listed as activators; actives 1.3% (n = 330,000); AID 504466; further: % of control where 0% means no effect; nearly all actives have a fitted effect of over 60% in size
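Screening used a luciferase reporter fused to human ELG1 in HEK293T cells. Luminescence was read on a CCD plate imager after 16 hr exposure and 30 min ONE-Glo incubation.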
Rab9 prom act – activators of Rab9 promoter; Huh7 Rab9 promoter-luciferase reporter, luminescence, 24 h; Potency, µM (highest dose often 9.22 µM), without a hit: top-dose activation, negative = inhibition, actives largely listed as activators; actives 2.8% (n = 320,000); AID 485297; further: % of control where 0% means no effect; nearly all actives have a fitted effect of over 60% in size
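Using Huh7 cells stably transfected with Rab9 promoter–luciferase, compounds were incubated 24 h at 37 °C, 5% CO2; luciferase luminescence was read 10 min after reagent addition.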
SMN2 splice enh – enhancers of SMN2 splice variant expression; HEK293 SMN2-luciferase splicing reporter, luminescence, 30-36 h; Potency, µM (series often up to 46.1 µM), for the others: at the top dose activity change, positive = activation, hits mostly activators; actives 2.8% (n = 210,000); AID 1458; further: % of control where 0% means no effect; nearly all actives have a fitted effect of over 55% in size
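qHTS luciferase splicing reporter: luminescence rises when SMN2 exon 7 is included in transfected HEK293 cells. Compound exposure lasted 30-36 h at 37C, with 4.5 mM final sodium butyrate as control, followed by a ONE-Glo read.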
FLuc counter – inhibits or activates purified firefly luciferase, miR-21 counter-screen | purified FLuc, Km substrates, luminescence inhibition | Potency, µM (highest dose often 57.5 µM), inactives show at the highest dose activity change, negative = inhibition, most hits filed as inhibitors | actives 6.9% (n = 360,000) | AID 588342;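 further: plate controls were vehicle for no effect and reference inhibitor for full effect; nearly all actives have a fitted effect of over 55% in size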
Target sequence (P08659 whole entry, looked up): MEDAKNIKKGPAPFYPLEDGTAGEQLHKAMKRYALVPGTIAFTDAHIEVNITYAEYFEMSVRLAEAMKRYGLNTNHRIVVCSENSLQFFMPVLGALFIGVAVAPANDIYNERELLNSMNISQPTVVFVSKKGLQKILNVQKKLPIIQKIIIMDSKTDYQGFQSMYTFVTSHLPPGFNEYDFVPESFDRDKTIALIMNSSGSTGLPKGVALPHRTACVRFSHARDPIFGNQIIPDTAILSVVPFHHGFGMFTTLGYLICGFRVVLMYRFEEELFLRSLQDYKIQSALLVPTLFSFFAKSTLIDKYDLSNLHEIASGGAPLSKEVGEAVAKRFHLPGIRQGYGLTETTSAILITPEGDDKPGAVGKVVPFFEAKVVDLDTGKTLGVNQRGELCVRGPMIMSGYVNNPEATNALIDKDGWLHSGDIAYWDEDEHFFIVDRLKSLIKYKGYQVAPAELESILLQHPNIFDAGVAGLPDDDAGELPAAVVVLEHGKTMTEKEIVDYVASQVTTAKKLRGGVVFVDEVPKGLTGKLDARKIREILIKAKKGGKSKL
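Purified P. pyralis luciferase, 10 nM final, with Km-level 10 uM D-luciferin and 10 uM ATP in 50 mM Tris acetate pH 7.5, 10 mM Mg acetate, 0.01% Tween-20, 0.05% BSA; 6-point qHTS titration about 60 µM downward; luminescence read.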
Active calls of the source: *; ? = inconclusive; / = no result given; [ ] = dose if it differs, or a comment. Most compounds without a hit are left out; they make up all but 7.5% or so of the library. The call rests on the fitted dose curve; in most records, active means well fitted curve in the direction sought with a large enough effect; inconclusive means small, poorly fitted or top-dose-only effect, or another doubt; inactive means no such curve, though single readings can be large; an effect the other way counts as inactive or inconclusive. Potency means the concentration at half of the fitted maximal effect.

SMILES	KinaseGlo FLuc	NPC1 promoter act	ELG1 genotoxic	Rab9 prom act	SMN2 splice enh	FLuc counter
O=C(O)[C@H](C1NCCS1)N1Cc2ccccc2C1 (stereo partly drawn)	0%[7.66 µM]	/	/	/	-7%[9.22 µM]	/
COc1cccc(C(=O)O/N=C(\N)c2ccccn2)c1	/	2.5µM*	?	3.2µM*	/	0.076µM*
O=C(c1cc(COc2ccc(F)cc2Cl)on1)N1CC2C[C@@H]3CC1C[C@H](C2)C3	/	3.2µM*	9.2µM*	2.5µM*	/	6.7µM*
COc1ccc(NC(=O)c2ccc(-c3csc(C)n3)cc2)cc1	/	?	?	2.8µM*	/	2.4µM*
O=C(OCc1nnc(-c2ccccc2)o1)c1ccco1	-23%	5%	5%	1%	-11%	24µM*
Nc1c(C(=O)Nc2ccc3c(c2)OCCO3)nnn1Cc1cccc(Cl)c1	/	?	12%	?	/	?
O=C(COC(=O)c1ccco1)Nc1ccc([N+](=O)[O-])cc1Cl	/	-2%	8%	0%	/	-3%
COc1cc(/C=N/Nc2ccccc2[N+](=O)[O-])ccc1OC(=O)c1ccccc1F	?	4µM*	2.6µM*	3.2µM*	6.3µM*	9.5µM*
O=C(Nc1cccc(S(=O)(=O)NC2=NCCC2)c1)c1ccc(OC(F)F)cc1	/	-3%	0%	0%	/	11µM*
Oc1ccc2ccccc2c1CNc1ccc(Br)cc1	/	-3%	3%	-5%	/	-7%
O=C(CCn1ccc2cc(S(=O)(=O)N3CCCC3)ccc21)NCc1cccc(Br)c1	/	/	/	/	/	4%
COC(=O)c1ccc(C2NC(=O)c3c(sc(C)c3C)N2)cc1 (stereo not drawn)	/	-3%	2%	3%	/	?
COc1ccccc1OCC(=O)Nc1nc2c(s1)CCCC2	/	21%	0%	22%	/	-15%
O=Cc1c(OCc2ccccc2)ccc2ccccc12	-2%	?	?	?	14µM*	12µM*
Cc1ccc(N=C2NC(=O)/C(=C/c3cccn3C)S2)cc1	/	?	23µM*	?	/	3.4µM*
Cc1ccc(-n2c(C)cc(C3=NNC(=NC4CC4)SC3)c2C)cc1C	-6%	1.6µM*	?	0.56µM*	?	1.3µM*
COc1ccccc1N1CCN(C(=O)CCc2nnc3n(C)c(=O)c4sccc4n23)CC1	/	/	/	/	11%	-5%
Cc1ccc(-c2cc(C(=O)NCCCN3CCOCC3)c3ccccc3n2)cc1C	/	5%	-4%	1%	/	12µM*
CCc1nnc(N2C(=N)SCC2=O)s1	-1%	-2%	0%	-3%	/	2%
O=C(NN1CCOCC1)c1ccccc1Br	/	-3%	1%	9%	/	-1%
O=c1c2ccccc2sn1-c1ccccc1	-20%	10%	17%	25%	6%	7.6µM*
COCCNC(=S)NC(=O)c1ccc(C(C)(C)C)cc1	-8%	24%	?	?	?	13µM*
Cc1cccc(Cn2c(=O)n(-c3ccccc3C)c(=O)c3c2c2cc(C)ccc2n3C)c1	/	/	/	/	/	4%
Cc1cc(C(=O)Cn2nc(C(=O)O)c3ccccc3c2=O)c(C)n1CC(F)(F)F	0%	18%	16%	?	5%	3µM*
COc1cccc(C(=O)NCCCNC(=O)c2ccccn2)c1	/	0%	-4%	-4%	/	-2%
SMILES	KinaseGlo FLuc	NPC1 promoter act	ELG1 genotoxic	Rab9 prom act	SMN2 splice enh	FLuc counter
O=C(Nc1nc2cc3c(cc2s1)OCCO3)c1ccco1	/	?	?	0.79µM*	/	0.11µM*
Cc1ccc(NC(=O)C2CCCN(c3ncccn3)C2)cc1F (stereo not drawn)	-8%	3.5µM*	9.2µM*	?	18µM*	11µM*
Cc1ccc(C(=O)N[C@H](C(=O)Nc2cc(Cl)cc(Cl)c2)C(C)C)cc1	3%	-2%	1%	-4%	7%	-1%
COc1ccc(-c2nc3ccccc3s2)cc1NC(=O)c1ccccc1OC	/	/	/	/	?	11µM*
COc1cccc(OCc2nc3ccccc3[nH]2)c1	?	3.2µM*	?	3.5µM*	13µM*	6.7µM*
Cc1ccc(C(=O)Nc2cc3[nH]c(=O)oc3cc2C)cc1	/	-3%	12%	1%	/	-16%
O=C1C2C3C=CC(C3)C2C(=O)N1/N=C/c1cn(Cc2ccccc2)c2ccccc12 (stereo not drawn)	-3%	5%	11%	6%	-5%	?
COC(=O)c1cnc(SCc2ccc(Cl)cc2)n1C	-1%	21%	10%	?	/	?
Cc1ccc(-c2nnc(N)o2)cc1	-2%	0%	9%	-1%	15%	?
Cc1ccc2c(CC(=O)Nc3ccc(N4CCN(C)CC4)cc3C)coc2c1	-1%	?	-1%	5%	-3%	8.5µM*
Cc1ccc(N=Cc2c(C)[nH]n(-c3nc4ccccc4[nH]3)c2=O)cc1	5µM*	?	2%	?	-8%	6.7µM*
O=C(COC(=O)[C@@H]1CC(O)CN1S(=O)(=O)c1ccc2c(c1)OCCO2)NCc1ccc(F)cc1 (stereo partly drawn)	-1%	-5%	4%	2%	3%	2%
O=C(Nc1ccc(Br)cc1)C1Cc2ccccc2O/C1=N\O (stereo not drawn)	/	3.2µM*	18µM*	2.8µM*	/	?
COc1cccc(-c2cc(C(=O)NCC3CCCO3)c3ccccc3n2)c1 (stereo not drawn)	-1%	-2%	-2%	-2%	-6%	27µM*
CC(C)CCNC(=O)CN(Cc1ccccc1)C(=O)CCC(=O)Nc1ccccn1	/	3%	-2%	3%	/	1%
COc1ccc(N/C(C)=C/C(=S)Nc2ccccc2)cc1	-1%	2%	12%	2%	11%	11µM*
O=C(CC(=O)N/N=C/c1ccc(C(=O)O)cc1)NCCc1ccccc1	/	-6%	-3%	5%	/	-2%
O=C(N/N=C/c1ccccc1OC(F)F)c1cc(-c2ccncc2)nc2ccccc12	-4%	-19%	1%	-14%	-18%	?
Fc1ccc(-n2nnc(-c3ccnc4ccccc34)n2)cc1	/	25%	?	4µM*	/	2.1µM*
CCOc1ccc2c(c1)c(=O)c(C(=O)c1ccc3c(c1)OCO3)cn2Cc1cccc(F)c1	/	/	/	/	-13%	-3%
COc1cc(OC)c(OC)cc1/C=C1\SC(N2CCCCC2)=NC1=O	/	-2%	9%	-2%	/	3.8µM*
NC(N)=Nc1nc2ccc([N+](=O)[O-])cc2[nH]1	-3%[7.66 µM]	4%	6%	0%	-4%[9.22 µM]	-7%
CC(C)(C)c1ccc(-c2nnc3sc(-c4ccccn4)nn23)cc1	0%	28%	?	?	-14%	9.5µM*
CCOc1ccc(CCNC(=O)COC(=O)CSc2ccc(C)cc2)cc1OCC	/	-3%	6%	-6%	/	1%
Cn1c(NC(=S)Nc2ccccc2)nc2ccccc21	-5%	?	?	?	8.9µM*	6.7µM*
CCOc1ccc(OCc2ccc(C(=O)NC(C)(C)C)o2)cc1	/	24%	-3%	23%	/	2%
COC(=O)c1ccc(CNC(=O)C(C)N=C2NS(=O)(=O)c3ccccc32)cc1 (stereo not drawn)	/	-3%	1%	-2%	/	2%
